The first assay concerns the target MEX3D. The assay is described as follows: pooled miR-30 sensor sort-seq; sequence = guide strand. As to conditions: shRNA.
TAGGTGTGCGTCCGCTGCTGGA yielded a sensor-assay potency score (higher = more potent) of -1.39.
Still for that read-out and setting: the same measure for TTGACCGTGGAGCAGCCGCTGA: -1.71; for TTGATGTAGGTGTTTGTCTTGG: -0.318; for TTGCCGGAGCCGCTGTAGGGGC: -1.61.
Same read-out and setting: under TTGATCTTGCAGCCCTGGCGAC stands -1.24; under TAGGTGTTTGTCTTGGCCCGCA, 0.155.
Still for that read-out and setting: the same measure for TGATGTAGGTGTTTGTCTTGGC: 0.554; for AGGAAGTCGAAGTCGAAGCCGA: -1.39.
For AAGTCGAAGCCGAAGTCGCAGT, the sensor-assay potency score (higher = more potent) was -0.692.
On to TGGTCGGCCAGCAGCGTCGGGG, for which the sensor-assay potency score (higher = more potent) was -1.69.
The same measure, in the same setting: the same measure for TTGGCGTGGAAGTCGCTGTCGG: -0.234; for TTGACGCTTTTCTTGCGGCTGC: -0.68.

The target of another assay is MFNG. The assay is described as above. To be noted: shRNA.
Regarding ATAGTTGTCATCGTCCACATGG, the sensor-assay potency score (higher = more potent) was -0.521.
Still for that read-out and setting: under TCGAACTCAGCAGCCATCTTGC stands -1.05; under TCGGTGAAGACAAATGTCTGTT, -0.485; under TAGTTGTCATCGTCCACATGGC, -0.357.
On the same count and under the same terms, the same measure for TTTGTCTGGGCTGTCGGTGAAG: -0.931.
Same read-out and setting: the same measure for AATGAAGACATCGTGTAGCTGT: 0.421; for TTGTCATCGTCCACATGGCAGA: -1.57.
Take TTGCACTCAATGATATAGCCCA: the sensor-assay potency score (higher = more potent) was -0.194.
Further: reference of the scale not given here.
